“And” between values parts separate entries of the source, which are not always exact repeats. Equal entries are not always repeated. Out of some 5,500 compounds screened, about 2,000 (36%) were called active. About 18% were inconclusive and are not listed. No stated cut-off is given here; in the data, active means normalized growth mostly below about 0.91 (no sharp cut-off); inconclusive means no clear call, values can overlap the other calls; inactive means mostly above about 0.92. The list shows a part of the results.
Assay: chemical genetic growth profiling, strain panel (AID 1159580);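 further: tested at 20 µM; growth read once vehicle control cultures reached saturation at 30 °C; 1 = growth at the plate median or of vehicle wells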
Settings: S. cerevisiae deletion strains, growth OD
[1] = locus YAL013W, strain DEP1, stronger effect = lower value
[2] = locus YBR229C, strain ROT2, stronger effect = lower value
[3] = locus YCL061C, strain MRC1, stronger effect = lower value
[4] = locus YDL101C, strain DUN1, stronger effect = lower value
[5] = locus YDR150W, strain NUM1, stronger effect = lower value
[6] = locus YEL061C, strain CIN8, stronger effect = lower value
[7] = locus YGR078C, strain PAC10, stronger effect = lower value
[8] = locus YHR030C, strain SLT2, stronger effect = lower value
[9] = locus YHR087W, strain rtc3, stronger effect = lower value
[10] = locus YJR043C, strain POL32, stronger effect = lower value
[11] = locus YJR075W, strain HOC1, stronger effect = lower value
[12] = locus YLR039C, strain RIC1, stronger effect = lower value
[13] = locus YLR058C, strain SHM2 (second series), stronger effect = lower value
[14] = locus YLR085C, strain ARP6, stronger effect = lower value
[15] = locus YLR262C, strain YPT6, stronger effect = lower value
[16] = locus YML094W, strain GIM5, stronger effect = lower value
[17] = locus YMR219W, strain ESC1, stronger effect = lower value
[18] = locus YMR263W, strain SAP30, stronger effect = lower value
[19] = locus YNL153C, strain GIM3, stronger effect = lower value
[20] = locus YNL298W, strain CLA4 (second series), stronger effect = lower value
[21] = locus YNL322C, strain KRE1, stronger effect = lower value
[22] = locus YNR030W, strain Alg12, stronger effect = lower value
[23] = locus YPL055C, strain LGE1, stronger effect = lower value
[24] = locus YPL241C, strain CIN2, stronger effect = lower value
[25] = locus YPR135W, strain CTF4, stronger effect = lower value

Measured: normalized growth

OC1(C(F)(F)F)CC(c2ccccc2)=NN1 (centres undefined)
active: [15] 0.809
inactive: [1] 0.974 | [2] 0.968 | [3] 0.978 | [4] 0.987 | locus YDL134C, strain PPH21, stronger effect = lower value 0.984 | [5] 0.949 | [6] 1 | [7] 0.972 | [8] 1.08 | [9] 0.967 | locus YJL187C, strain SWE1, stronger effect = lower value 1 | [10] 0.991 | [11] 0.915 | [12] 0.843 | [13] 0.961 | [14] 1.03 | [16] 1 | [17] 0.976 | [18] 0.976 | [19] 0.981 | [20] 0.989 | [21] 0.953 | [22] 1 | [23] 0.981 | [24] 1.02 | [25] 0.92

OC1(C(F)(F)F)CC(c2ccc3ccccc3c2)=NN1 (centres undefined)
active: [1] 0.205 | locus YAR019C, strain CDC15, stronger effect = lower value 0.155 | locus YBL105C, strain PKC1, stronger effect = lower value 0.336 | locus YBR135W, strain CKS1, stronger effect = lower value 0.263 | locus YBR136W, strain MEC1, stronger effect = lower value 0.339 | locus YBR160W, strain CDC28, stronger effect = lower value 0.367 | [2] 0.223 | [3] 0.19 | locus YDL017W, strain CDC7, stronger effect = lower value 0.373 | locus YDL028C, strain MPS1, stronger effect = lower value 0.402 | [4] 0.215 and 0.164 | locus YDL108W, strain KIN28, stronger effect = lower value 0.392 | locus YDL132W, strain cdc53, stronger effect = lower value 0.234 | locus YDL214C, strain PRR2, stronger effect = lower value 0.224 | locus YDR052C, strain DBF4, stronger effect = lower value 0.302 | locus YDR054C, strain cdc34, stronger effect = lower value 0.233 | [5] 0.397 | locus YDR226W, strain ADK1, stronger effect = lower value 0.278 | locus YDR477W, strain SNF1, stronger effect = lower value 0.146 | [6] 0.146 | locus YER123W, strain YCK3, stronger effect = lower value 0.181 | locus YER133W, strain GLC7, stronger effect = lower value 0.135 | locus YFL009W, strain cdc4, stronger effect = lower value 0.17 | locus YFL029C, strain CAK1, stronger effect = lower value 0.16 | locus YFR003C, strain YPI1, stronger effect = lower value 0.405 | locus YFR019W, strain FAB1, stronger effect = lower value 0.376 | locus YFR028C, strain CDC14, stronger effect = lower value 0.226 | locus YGR040W, strain KSS1, stronger effect = lower value 0.135 | locus YGR052W, strain FMP48, stronger effect = lower value 0.15 | [7] 0.213 | locus YGR092W, strain DBF2, stronger effect = lower value 0.198 | [8] 0.0763 and 0.104 | locus YHR079C, strain IRE1, stronger effect = lower value 0.125 | locus YHR082C, strain KSP1, stronger effect = lower value 0.141 | [9] 0.442 | locus YHR205W, strain SCH9, stronger effect = lower value 0.138 | locus YIL147C, strain SLN1, stronger effect = lower value 0.322 | locus YJL095W, strain BCK1, stronger effect = lower value 0.115 | locus YJL128C, strain PBS2, stronger effect = lower value 0.386 | locus YJL157C, strain FAR1, stronger effect = lower value 0.301 | locus YJR016C, strain ILV3, stronger effect = lower value 0.162 | [10] 0.245 | locus YJR066W, strain TOR1 (second series), stronger effect = lower value 0.192 | locus YJR066W, strain TOR1, stronger effect = lower value 0.125 | [11] 0.298 | locus YKL048C, strain ELM1, stronger effect = lower value 0.285 | locus YKL067W, strain YNK1, stronger effect = lower value 0.279 | locus YKL101W, strain HSL1, stronger effect = lower value 0.251 | locus YKL190W, strain CNB1, stronger effect = lower value 0.0734 | locus YKL193C, strain SDS22, stronger effect = lower value 0.161 | locus YKL203C, strain TOR2, stronger effect = lower value 0.13 | [12] 0.13 | [13] 0.274 | [14] 0.0695 | locus YLR113W, strain HOG1, stronger effect = lower value 0.15 | locus YLR133W, strain CKI1, stronger effect = lower value 0.27 | [15] 0.12 | locus YLR403W, strain SFP1, stronger effect = lower value 0.0326 | locus YML070W, strain DAK1, stronger effect = lower value 0.211 | [16] 0.192 | locus YMR001C, strain CDC5, stronger effect = lower value 0.151 | locus YMR205C, strain PFK2 (second series), stronger effect = lower value 0.218 | [17] 0.258 | [18] 0.298 | locus YMR277W, strain FCP1, stronger effect = lower value 0.172 | locus YMR307W, strain GAS1, stronger effect = lower value 0.13 | locus YNL006W, strain LST8, stronger effect = lower value 0.2 | locus YNL020C, strain ARK1, stronger effect = lower value 0.257 | [19] 0.239 | locus YNL161W, strain CBK1, stronger effect = lower value 0.211 | locus YNL183C, strain NPR1, stronger effect = lower value 0.115 | locus YNL207W, strain RIO2, stronger effect = lower value 0.195 | locus YNL222W, strain SSU72, stronger effect = lower value 0.225 | [20] 0.0831 | locus YNL307C, strain MCK1 (second series), stronger effect = lower value 0.228 | [21] 0.571 | [22] 0.108 | locus YOL006C, strain TOP1, stronger effect = lower value 0.1 | locus YOL078W, strain AVO1, stronger effect = lower value 0.186 | locus YOL136C, strain PFK27, stronger effect = lower value 0.211 | locus YOR061W, strain CKA2, stronger effect = lower value 0.43 | locus YOR119C, strain RIO1, stronger effect = lower value 0.129 | locus YOR231W, strain MKK1, stronger effect = lower value 0.132 | locus YOR329C, strain SCD5, stronger effect = lower value 0.203 | locus YPL031C, strain PHO85, stronger effect = lower value 0.126 | [23] 0.157 | locus YPL153C, strain RAD53, stronger effect = lower value 0.115 | locus YPL204W, strain HRR25, stronger effect = lower value 0.13 | locus YPL209C, strain IPL1, stronger effect = lower value 0.232 | [24] 0.108 | locus YPL256C, strain CLN2, stronger effect = lower value 0.147 | locus YPR025C, strain CCL1, stronger effect = lower value 0.248 | locus YPR106W, strain ISR1, stronger effect = lower value 0.586 | locus YPR111W, strain DBF20, stronger effect = lower value 0.715 | [25] 0.163 | strain NNK1, stronger effect = lower value 0.492 | strain TSCII, stronger effect = lower value 0.18

Reference: PubChem BioAssay AID1159580 (chemical genetic matrix, 2015)
